# Results reported in the OligoGym collection.
# Molecular target: TNK1
# Test: pooled miR-30 sensor sort-seq; sequence = guide strand
# Conditions: shRNA
# Note: reference of the scale not given here.
row,Sequence,sensor-assay potency score (higher = more potent)
1,TTGCCTTCTTTCTGTCTCCATC,-1.2
2,TTCAGAGCTTCGGACAGTCTGC,-0.64
3,TCTCATAATCCATACTACCAGC,-1.03
4,TAGTGGGCAGACTAGATCCTTC,-0.841
5,TAATGCTCCAGGATGCGCCAGC,-0.794

# Molecular target: TNKS2
# Test: as above
# Conditions: shRNA
row,Sequence,sensor-assay potency score (higher = more potent)
1,TAGTTTCTTGTTACAAACCTTC,-0.305
2,TTCCACTTGAACTAACTACTGA,0.487
3,TTTAATTGCAGCTTCATGGAGA,0.599
4,TAAATTTCCATAAATCAGCTAC,0.246
5,TTTCTTGTTACAAACCTTCTGA,0.0757
6,TTACTCTGTTATATCCTGCTGC,0.643
7,TTTTGATTCGAGTAACATCAGC,-1.09
8,TATACTTTATTAGTAGAGCTGC,0.192
9,TTATGCTAAAATCTACTCCTGG,0.0124
10,TTACAGTTTCGACATCTCCAGC,-0.869
